Source: PubChem BioAssay
ATXN viability = reduces viability in counter-screen for ATXN expression inhibitors | S2 cells (HEK-293 line with an ATXN2-luciferase reporter) viability, CellTiter-Fluor protease fluorescence, 24 h | Potency, µM (doses to about 56.7 µM), most hits filed as cytotoxic | actives 0.49% (n = 400,000); further: nearly all actives have a fitted effect of over 40% in size
Gal4-VP16 FLuc = inhibits Gal4-VP16 luciferase reporter, ROR gamma counter-screen; Drosophila S2 Gal4-VP16 UAS-luciferase, luminescence, 20 h; Potency, µM (doses to about 53.6 µM), without a hit: at the top dose activity, negative = inhibition, usual class: inhibitors; actives 3.5% (n = 310,000); AID 2546;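 further: Gal4-VP16 expression switched on by copper sulfate through the metallothionein promoter; on the % scale 0 is the no-effect control and ±100 the full control effect; nearly all actives have a fitted effect of over 50% in size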
ATXN2 expr inh = reduces ATXN2 reporter expression in HEK-293 cells; HEK-293 ATXN2-luciferase reporter, luminescence, 24 h; Potency, µM (doses to about 57 µM), for the others: top-dose activity change, negative = inhibition, most hits filed as inhibitors; actives 0.72% (n = 360,000); AID 1745845; further: on the % scale 0 is the no-effect control and ±100 the full control effect; nearly all actives have a fitted effect of over 55% in size
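ATXN2-luciferase reporter cells (luciferase flanked by upstream and downstream ATXN2 gene portions) were treated 24 h at 37 °C with compounds at up to 57 uM. SteadyGlo luminescence gave expression; GF-AFC fluorescence gave viability.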
RORgamma inh = blocks mouse ROR gamma transcriptional activity. P51450. Potency, µM (doses to about 53.6 µM), without a hit: at the highest dose activity change, negative = inhibition, most hits filed as inhibitors. AID 2551. Drosophila S2 Gal4-RORgamma UAS-luciferase reporter, 20 h. actives 5.4% (n = 310,000); further: on the % scale 0 is the no-effect control and ±100 the full control effect; nearly all actives have a fitted effect of over 60% in size
Target sequence (P51450 whole entry, looked up, the tested form may be a part): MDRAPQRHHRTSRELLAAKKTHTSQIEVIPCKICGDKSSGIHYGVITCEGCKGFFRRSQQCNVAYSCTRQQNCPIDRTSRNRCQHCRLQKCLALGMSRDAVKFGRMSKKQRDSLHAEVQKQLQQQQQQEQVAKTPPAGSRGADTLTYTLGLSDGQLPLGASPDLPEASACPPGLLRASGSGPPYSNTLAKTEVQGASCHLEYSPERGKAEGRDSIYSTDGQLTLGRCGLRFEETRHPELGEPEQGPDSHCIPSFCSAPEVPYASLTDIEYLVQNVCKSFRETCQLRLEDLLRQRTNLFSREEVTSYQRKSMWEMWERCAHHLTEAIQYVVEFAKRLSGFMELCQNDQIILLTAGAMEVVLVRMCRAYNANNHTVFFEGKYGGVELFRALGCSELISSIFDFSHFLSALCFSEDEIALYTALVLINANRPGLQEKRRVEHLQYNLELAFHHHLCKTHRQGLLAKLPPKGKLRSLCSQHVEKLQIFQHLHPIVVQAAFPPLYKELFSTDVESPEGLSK
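Luciferase reporter read in Schneider cells carrying Gal4-RORγ (mouse) and UAS-Photinus luciferase; cells given compound 1 h before 700 uM copper sulfate induction, then incubated 20 h at ambient temperature.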
HepG2 viability = counter-screen for TGF-b inhibitors: cytotoxicity in HepG2 cells. actives 0.76% (n = 410,000). HepG2 CAGA-GFP viability, ATP luminescence, 18 h. AID 588856. Potency, µM (doses to about 46.1 µM), inactives show at the highest dose activity change, negative = cytotoxicity, usual class: cytotoxic
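HepG2 CAGA-GFP cells (1000/well, DMEM with 1% FBS) received compound, then TGF-beta at 500 pg/mL final, and were incubated 18 hours at 37 degrees C. Viability was read by CellTiter-Glo luminescence. Media-only wells were set as complete cell-killing and DMSO as no toxicity.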
TGFb inhibitor = TGF-b pathway inhibition; Potency, µM (doses to about 46.1 µM), for the others: top-dose activity, negative = inhibition, actives largely listed as inhibitors; actives 1.2% (n = 410,000); HepG2 CAGA-GFP TGF-b/SMAD3 reporter, GFP fluorescence, 18 h; TGF-beta stimulated, 500 pg/mL final; further: on the % scale 0 is the no-effect control and ±100 the full control effect; nearly all actives have a fitted effect of over 65% in size
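Inhibition was scored as loss of TGF-beta-induced (500 pg/mL final, 18 hours, 37 degrees C) GFP in HEPG2 cells carrying a CAGA-GFP reporter, in DMEM with 1% FBS. Well GFP was summed per cell; Activity was normalised to unstimulated and stimulated DMSO wells, then concentration-response fitting.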
* hit, by the source's call; [ ] = another dose, or the depositor's remark. An excerpt weighted towards active compounds, which were near 6.1% of everything screened. The call rests on the fitted dose curve; in most records, active means well fitted curve in the direction sought with a large enough effect; inconclusive means small, poorly fitted or top-dose-only effect, or another doubt; inactive means no such curve, though single readings can be large; an effect the other way counts as inactive or inconclusive. Potency means the concentration at half of the fitted maximal effect.

Screening O=C(COC(=O)c1ccccc1O)NNC(=O)c1ccc(Br)cc1 returned ATXN viability inactive, ATXN2 expr inh 4%, HepG2 viability -1% and TGFb inhibitor -3%.
`Nc1c(C(=O)NCc2ccccc2)c2nc3ccccc3nc2n1-c1ccc2c(c1)OCO2` gave ATXN viability inactive, Gal4-VP16 FLuc 0%, ATXN2 expr inh 22µM*, RORgamma inh 29%, HepG2 viability 3% and TGFb inhibitor 7%.
Cc1ccc(Cl)cc1N1CCN(C(=O)C2CCCN(Cc3nc(-c4cccc(Cl)c4)oc3C)C2)CC1 (centres undefined) was read as ATXN viability inconclusive, ATXN2 expr inh inconclusive, HepG2 viability -2% and TGFb inhibitor -13%.
Screening CCc1cc2c(cc1N1CCC(N3CCOCC3)CC1)C(C)(C)c1[nH]c3cc(C#N)ccc3c1C2=O returned ATXN2 expr inh -25%.
For CN(C)c1ccc(C(=S)N2CCCCC2)cc1 the results were ATXN viability inactive, Gal4-VP16 FLuc 0%, ATXN2 expr inh 19%, RORgamma inh 11µM*, HepG2 viability 0% and TGFb inhibitor 1%.
For Cc1ccc(C(=O)Oc2ccc(Cl)c3cccnc23)cc1[N+](=O)[O-] the results were ATXN viability inactive, Gal4-VP16 FLuc 3.5µM*, ATXN2 expr inh -30%, RORgamma inh 1.6µM*, HepG2 viability -44% and TGFb inhibitor 11µM*.
Nc1nc(-c2cc(O)ccc2[N+](=O)[O-])cc(-c2ccccc2)c1[N+](=O)[O-] was read as ATXN viability inactive, Gal4-VP16 FLuc 13µM*, ATXN2 expr inh -32%, RORgamma inh inconclusive, HepG2 viability -31% and TGFb inhibitor 20%.
`CC(C)C(=O)Nc1nnc(CCc2ccccc2)s1` gave ATXN viability inactive, Gal4-VP16 FLuc 23%, RORgamma inh -9%, HepG2 viability -2% and TGFb inhibitor 6%.
Screening COc1ccc(C(C#N)=C2C=CC(=NO)C=C2)cc1 returned ATXN viability inconclusive, Gal4-VP16 FLuc inconclusive, ATXN2 expr inh 56%, RORgamma inh inconclusive, HepG2 viability inactive and TGFb inhibitor inconclusive.
For O=C(C[n+]1ccccc1Cl)c1ccc2c(c1)CCCC2 the results were HepG2 viability -73% and TGFb inhibitor -4%.
Screening COc1cc(OC)c(-c2c3cc(O)c(=O)cc-3oc3cc(O)c(O)cc23)cc1OC returned ATXN viability 13µM*, Gal4-VP16 FLuc inconclusive, ATXN2 expr inh -31%, RORgamma inh inconclusive, HepG2 viability -10% and TGFb inhibitor inconclusive.
For Cc1cc(C)nc(-n2nc(C)c3c2N(Cc2ccccc2C)C(=O)CC3c2ccc(Cl)cc2)n1 (centres undefined) the results were ATXN viability inactive, ATXN2 expr inh 6%, HepG2 viability -7% and TGFb inhibitor inconclusive.
COc1cc(N=c2ssnc2Cl)cc(OC)c1OC was read as ATXN viability inactive, Gal4-VP16 FLuc 16µM*, ATXN2 expr inh -7%, RORgamma inh inconclusive, HepG2 viability 0% and TGFb inhibitor 18%.
Screening Cc1noc(C)c1C(=O)Nc1nnc(-c2ccccc2)s1 returned ATXN viability inactive, Gal4-VP16 FLuc inconclusive, ATXN2 expr inh 1%, RORgamma inh 11µM*, HepG2 viability -14% and TGFb inhibitor 26%.
Screening CC(=O)Nc1ccc(-c2nc3cc(Cl)ccc3o2)cc1 returned ATXN viability inactive, ATXN2 expr inh 63%, HepG2 viability -38% and TGFb inhibitor 11µM*.
`CCN1CCN(C(=S)NC(=O)/C=C/c2cccs2)CC1` gave ATXN viability inactive, Gal4-VP16 FLuc inconclusive, RORgamma inh 3.2µM*, HepG2 viability -2% and TGFb inhibitor -20%.
`NC(=O)c1ccc(Oc2cccc3cccnc23)c([N+](=O)[O-])c1` gave ATXN viability inactive, Gal4-VP16 FLuc -12%[10 µM], ATXN2 expr inh -9%, RORgamma inh -3%, HepG2 viability 7% and TGFb inhibitor 3%.
Cc1cc(C)c2nc(NNC(=O)c3ccc(S(=O)(=O)N4CCc5ccccc5C4)cc3)sc2c1 was read as ATXN viability inactive, Gal4-VP16 FLuc 3.2µM*, ATXN2 expr inh inconclusive, RORgamma inh 1.6µM*, HepG2 viability -40% and TGFb inhibitor inconclusive.
`Cc1ccc(NC(=O)Nc2nnc(N3CCCCC3)s2)c(C)c1` gave ATXN viability inactive, ATXN2 expr inh 2%, HepG2 viability 10% and TGFb inhibitor 3%.
CCOC(=O)c1sc(Nc2ccccc2Cl)nc1C was read as ATXN viability inactive, Gal4-VP16 FLuc 4%, RORgamma inh -8%, HepG2 viability -33% and TGFb inhibitor -25%.
CCOC(=O)CN1NC2(CCCCCC2)NC1=S was read as ATXN viability inactive, Gal4-VP16 FLuc -17%, ATXN2 expr inh -12%, RORgamma inh 7.1µM*, HepG2 viability -8% and TGFb inhibitor -7%.
CC(C)c1cc(C(C)C)c(S(=O)(=O)N2c3ccccc3[C@@]3(Br)C[C@H]4C(=O)N[C@@H](Cc5ccccc5)C(=O)N4[C@@H]23)c(C(C)C)c1 was read as ATXN viability inactive, ATXN2 expr inh 3%, HepG2 viability -4% and TGFb inhibitor 8.9µM*.
For C[C@H](CO)N1C[C@H](C)[C@@H](CN(C)CC2CCCCC2)Oc2c(NC(=O)Cc3ccccc3)cccc2C1=O the results were ATXN viability 32µM*, ATXN2 expr inh inconclusive, HepG2 viability 16µM* and TGFb inhibitor 16µM*.
`Cc1ccc(C)c(N2CCN(CCCNC(=O)Cn3cccc3C(=O)c3ccccc3)CC2)c1` gave ATXN viability 17µM*, Gal4-VP16 FLuc -9%, ATXN2 expr inh inconclusive, RORgamma inh -14%, HepG2 viability -35% and TGFb inhibitor -14%.
Screening S=C(NCc1ccc(Cl)cc1Cl)NC1CCCCC1 returned ATXN viability inconclusive, Gal4-VP16 FLuc 16µM*, ATXN2 expr inh inconclusive, RORgamma inh 5.6µM*, HepG2 viability -5% and TGFb inhibitor -16%.
For O=C(NCc1ccccc1)c1nc(S(=O)(=O)Cc2ccc(F)cc2)ncc1Cl the results were HepG2 viability -112% and TGFb inhibitor inconclusive.
Screening NC(=O)Cc1ccc(Nc2nnc(-c3ccccc3)c3ccccc23)cc1 returned ATXN viability inactive, Gal4-VP16 FLuc 22µM*, ATXN2 expr inh 24%, RORgamma inh inconclusive, HepG2 viability 4% and TGFb inhibitor -10%.
